Where “and” joins values, the source holds several entries; their conditions need not be identical. Equal entries are not always repeated. Results filed as inconclusive are left out. Some compounds were tested as several samples or in several runs, with calls that do not always agree. Calls of active or inactive are those of the source. Unless noted, calls come from the whole dose curve; as a rule, active = well fitted curve in the direction sought with a large enough effect in the repeat runs; inconclusive = weak or mixed curves; inactive = no such curve, though single readings can be large; an effect the other way counts as inactive or inconclusive.

In PubChem BioAssay (Tox21) one finds Potency and outcome data, which are given here for 26 molecules.

Experiment [1] in a line: qHTS assay to identify small molecule agonists of the peroxisome proliferator-activated receptor delta (PPARd) signaling pathway - cell viability counter screen (AID 743211). Note: nearly all actives have a fitted effect of over 55% in size. Note: potency is the fitted concentration of half-maximal effect. In outline: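 qHTS cell viability: PPARd-bla HEK293H; 17 h cpd, 37C; CellTiter-Glo, luminescence at 30 min RT.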
(In qHTS, concentration-response curves come from the screen itself.)

Experiment [2] in a line: qHTS assay to identify small molecule antagonists of the peroxisome proliferator-activated receptor delta (PPARd) signaling pathway - cell viability counter screen (AID 743213). Note: nearly all actives have a fitted effect of over 50% in size. Note: potency is the fitted concentration of half-maximal effect. Put shortly: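 Cytotoxicity counter screen: CellTiter-Glo luminescence read 30 min after addition, in the same wells as the reporter assay. There, PPARd UAS-bla HEK293H cells (3000/well) were treated 17 h at 37 C with compound and 300 nM L165041.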

Experiment [3] deals with Peroxisome proliferator-activated receptor delta (Homo sapiens) (UniProt Q03181). Description: qHTS assay to identify small molecule antagonists of the peroxisome proliferator-activated receptor delta (PPARd) signaling pathway (AID 743215; active = well fitted inhibition curve with a large enough effect in the signal ratio in the repeat runs, not every such curve was filed as active; the % refers to the signal ratio;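 note: cells stimulated with agonist L165041 at 300 nM final during compound exposure; series mostly up to about 62 µM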). Put shortly:
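Antagonist-mode beta-lactamase reporter screen: HEK293H cells with UAS-bla under PPARd control, stimulated by 300 nM L165041 (final) alongside test compound for 17 h at 37 C, then FRET fluorescence after 2 h substrate incubation.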

Experiment [4] has as its target Bile acid receptor (Homo sapiens) (UniProt Q96RI1). Description: qHTS assay to identify small molecule antagonists of the farnesoid-X-receptor (FXR) signaling pathway (AID 743217; active = well fitted inhibition curve with a large enough effect in the signal ratio in the repeat runs, not every such curve was filed as active; the % refers to the signal ratio). In outline: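 Beta-lactamase reporter under UAS control in HEK 293T cells; compound exposure 16 h at 37 °C in the presence of chenodeoxycholic acid (50 uM final); signal from B/G FRET substrate after 2 h at room temperature.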

Experiment [5] can be described thus: qHTS assay to identify small molecule agonists of the farnesoid-X-receptor (FXR) signaling pathway - cell viability counter screen (AID 743218). Note: nearly all actives have a fitted effect of over 45% in size. Note: potency is the fitted concentration of half-maximal effect. Put shortly: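 In GeneBLAzer FXR-UAS-bla HEK 293T cells, compounds act for 16 h at 37 C. Cell viability is then scored in the reporter wells by CellTiter-Glo, 30 min at RT, luminescence.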
In experiment [6] the target is Bile acid receptor (Homo sapiens) (UniProt Q96RI1). Nature of the experiment: qHTS assay to identify small molecule agonists of the farnesoid-X-receptor (FXR) signaling pathway (AID 743220; active = well fitted activation curve with a large enough effect in the signal ratio in the repeat runs, not every such curve was filed as active; the % refers to the signal ratio). In outline:
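Beta-lactamase reporter under UAS control in GeneBLAzer FXR HEK 293T cells (5000/well) measured with LiveBLAzer FRET substrate after 2 h at room temperature. Compound exposure lasted 16 h at 37C.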

Experiment [7] is described as follows: qHTS assay to identify small molecule antagonists of the farnesoid-X-receptor (FXR) signaling pathway - cell viability counter screen (AID 743221; active = well fitted cell-killing curve with a large enough effect in the repeat runs, not every such curve was filed as active; note: nearly all actives have a fitted effect of over 50% in size). Put shortly:
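After a 5 h settling period, FXR-bla HEK 293T cells receive compound and chenodeoxycholic acid (50 uM final) and incubate 16 h at 37 C; CellTiter-Glo luminescence, read after 30 min at room temperature, reports cell viability.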

The target in experiment [8] is Peroxisome proliferator-activated receptor delta (Homo sapiens) (UniProt Q03181). Nature of the experiment: qHTS assay to identify small molecule agonists of the peroxisome proliferator-activated receptor delta (PPARd) signaling pathway (AID 743212; calls by dose curve). In outline:
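GeneBLAzer PPARd UAS-bla HEK293H cells (beta-lactamase reporter under UAS control), plated and rested 5 h at 37 C, then exposed to compounds in DMSO at 37 C; LiveBLAzer B/G FRET substrate added, 2 h room temperature, fluorescence read.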

For experiment [9], the target named is Vitamin D3 receptor (Homo sapiens) (UniProt P11473). Description: qHTS assay to identify small molecule agonists of the vitamin D receptor (VDR) signaling pathway (AID 743222; calls by dose curve; note: potency is the fitted concentration of half-maximal effect). In outline: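 Agonist activity measured in VDR-bla reporter cells. Exposure 16 h, 37C, 5% CO2; detection by B/G FRET substrate, 2 h RT.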
Sequence of Vitamin D3 receptor (Homo sapiens) (P11473 whole entry, looked up): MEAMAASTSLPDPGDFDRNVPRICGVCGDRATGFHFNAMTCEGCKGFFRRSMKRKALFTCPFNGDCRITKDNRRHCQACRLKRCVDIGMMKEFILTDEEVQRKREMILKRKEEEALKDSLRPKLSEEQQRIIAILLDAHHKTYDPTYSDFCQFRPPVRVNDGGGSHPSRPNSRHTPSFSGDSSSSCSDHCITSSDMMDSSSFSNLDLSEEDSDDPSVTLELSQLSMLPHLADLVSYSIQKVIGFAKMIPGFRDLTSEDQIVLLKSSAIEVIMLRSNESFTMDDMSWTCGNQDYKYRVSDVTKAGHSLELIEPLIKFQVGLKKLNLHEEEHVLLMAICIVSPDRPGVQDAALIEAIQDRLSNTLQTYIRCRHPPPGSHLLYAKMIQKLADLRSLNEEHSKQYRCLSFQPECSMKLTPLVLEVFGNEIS
For experiment [10] the target is unchanged. Nature of the experiment: qHTS assay to identify small molecule antagonists of the vitamin D receptor (VDR) signaling pathway (AID 743223; active = well fitted inhibition curve with a large enough effect in the signal ratio in the repeat runs, not every such curve was filed as active; the % refers to the signal ratio). In outline:
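Reporter line VDR-bla; stimulus 1alpha,25-(OH)2 vitamin D3, 3 nM final; compound co-addition, 16 h 37C/5% CO2; LiveBLAzer B/G substrate 2 h RT; fluorescence intensity.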

Sequence of Bile acid receptor (Homo sapiens) (Q96RI1 whole entry, looked up): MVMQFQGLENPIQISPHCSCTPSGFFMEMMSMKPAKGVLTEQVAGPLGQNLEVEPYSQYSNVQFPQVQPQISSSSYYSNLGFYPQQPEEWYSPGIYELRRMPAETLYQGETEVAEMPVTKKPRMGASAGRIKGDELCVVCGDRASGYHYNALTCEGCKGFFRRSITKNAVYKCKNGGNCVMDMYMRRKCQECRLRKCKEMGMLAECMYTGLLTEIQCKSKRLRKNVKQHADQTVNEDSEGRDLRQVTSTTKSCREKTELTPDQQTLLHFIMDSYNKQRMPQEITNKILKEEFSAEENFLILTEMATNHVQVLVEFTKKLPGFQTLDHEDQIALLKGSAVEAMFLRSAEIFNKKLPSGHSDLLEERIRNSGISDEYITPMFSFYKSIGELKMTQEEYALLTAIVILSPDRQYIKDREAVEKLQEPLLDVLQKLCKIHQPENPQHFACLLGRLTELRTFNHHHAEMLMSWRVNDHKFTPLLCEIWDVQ
Sequence of Peroxisome proliferator-activated receptor delta (Homo sapiens) (Q03181 whole entry, looked up): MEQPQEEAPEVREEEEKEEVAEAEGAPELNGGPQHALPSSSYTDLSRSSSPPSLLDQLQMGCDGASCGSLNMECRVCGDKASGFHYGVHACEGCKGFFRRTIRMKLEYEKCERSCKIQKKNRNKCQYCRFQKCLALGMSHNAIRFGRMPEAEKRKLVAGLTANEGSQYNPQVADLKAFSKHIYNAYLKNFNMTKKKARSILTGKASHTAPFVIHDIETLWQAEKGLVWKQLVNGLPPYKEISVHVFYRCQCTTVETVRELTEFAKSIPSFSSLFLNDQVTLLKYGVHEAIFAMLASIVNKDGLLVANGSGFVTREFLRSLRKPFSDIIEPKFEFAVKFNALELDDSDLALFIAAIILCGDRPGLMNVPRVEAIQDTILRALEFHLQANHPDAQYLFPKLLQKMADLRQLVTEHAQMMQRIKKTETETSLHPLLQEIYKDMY

For `O=C(c1ccc(O)cc1)c1ccc(O)cc1O`, the Potency entry in experiment [1], in [2], in experiment [5] and in [7] was “inactive” throughout. Besides, the outcome in experiment [3], in experiment [4] and in [6] was inactive.
On to `O=Nc1ccc(O)cc1`, for which the Potency entry in experiment [1], in [2], in [5] and in experiment [7] was “inactive” throughout. The call in experiment [3], in experiment [4] and in [6] was inactive.
For `CC(C)(C)C(=O)C1C(=O)c2ccccc2C1=O`, the Potency result in experiment [1], in experiment [2], in experiment [5], in experiment [7], in experiment [9] and in experiment [10] was “inactive” throughout. Also, the outcome in experiment [8], in [3] and in [6] was inactive.
As to `CCCCC/C=C\C/C=C\CCCCCCCC(=O)OC`, the Potency result in experiment [1], in [2] and in experiment [7] was “inactive” in each case. Besides, in experiment [8], the molecule was classed as inactive. Besides, the Potency entry in [5] was “inactive and 54.9 µM (active)”.
Turning to `O=[N+]([O-])c1cccc(Cl)c1`, the Potency entry in [1], in experiment [2], in [5], in [7], in [9] and in experiment [10] was “inactive” in each case. The molecule was classed as inactive in experiment [8] and in [3].
For `Clc1ccc(Cl)c(Cl)c1Cl`, the Potency result in experiment [1], in experiment [2], in experiment [5], in [7], in experiment [9] and in experiment [10] was “inactive” each time. Besides, the molecule was called inactive in experiment [3], in [4] and in experiment [6].
With `NS(=O)(=O)c1cc2c(cc1Cl)NC=NS2(=O)=O`, the Potency entry in experiment [1], in experiment [2], in experiment [5], in [7], in [9] and in [10] was “inactive” throughout. The outcome in [8] and in experiment [3] was inactive.
With `CCC(=O)O`, the Potency result in experiment [1], in experiment [2], in experiment [5], in [7], in [9] and in experiment [10] was “inactive” throughout. Moreover, the outcome in [8] and in experiment [3] was inactive.
With `CC(C)(CO)COC(=O)C(C)(C)CO`, the Potency result in [1], in experiment [2], in experiment [5], in experiment [7], in experiment [9] and in experiment [10] was “inactive” in each case. In addition, the molecule was classed as inactive in experiment [8], in [3], in experiment [4] and in [6].
As to `O=C(Oc1ccccc1)c1ccc(O)cc1`, the Potency result in experiment [1], in experiment [2], in experiment [5], in experiment [7], in [9] and in experiment [10] was “inactive” in each case. Besides, in experiment [8], the call was inactive.
Take `CC1CC(OC(=O)c2ccccc2O)CC(C)(C)C1` (stereo not given): the Potency result in experiment [1], in experiment [2], in [5] and in [7] was “inactive” in each case. Further, the outcome in [8] and in [3] was inactive.
As to `Cn1c([N+](=O)[O-])cnc1COC(N)=O`, the Potency entry in [1], in experiment [2], in experiment [5], in experiment [7], in [9] and in experiment [10] was “inactive” throughout. Also, the outcome in experiment [8] and in [3] was inactive.
With `CCC(C)C=O` (stereo not given), the Potency entry in [1], in experiment [2], in experiment [5], in [7] and in experiment [9] was “inactive” in each case. The result in [3], in experiment [4] and in experiment [6] was inactive.
`CCCCCCCCCCC=CC1CC(=O)OC1=O` (stereo not given): the Potency result in experiment [1], in experiment [2], in experiment [5], in experiment [7], in experiment [9] and in [10] was “inactive” in each case. In addition, the call in experiment [8], in experiment [4] and in experiment [6] was inactive.
`CCCCCC/C=C/CCCCCCCC(=O)O`: the Potency result in [1], in [2], in [5], in [7] and in experiment [10] was “inactive” throughout. Besides, the molecule was classed as inactive in experiment [8], in experiment [3], in experiment [4] and in [6].
Regarding `CC1=C(CC(=O)O)c2cc(F)ccc2/C1=C\c1ccc(S(C)=O)cc1` (stereo not given), the Potency entry in [1], in experiment [2], in experiment [5] and in [7] was “inactive” in each case. The result in experiment [3] was inactive.
Turning to `Cc1ccc(N)c(S(=O)(=O)O)c1`, the molecule was called inactive in experiment [8], in experiment [3], in experiment [4] and in experiment [6]. Moreover, the Potency result in experiment [2], in [5], in experiment [7] and in [9] was “inactive” each time.
Turning to `CCOC(=O)[C@H](CCc1ccccc1)N[C@@H](C)C(=O)N1Cc2ccccc2C[C@H]1C(=O)O`, the call in experiment [8], in experiment [3], in experiment [4] and in experiment [6] was inactive. The Potency entry in experiment [2], in experiment [5], in experiment [7], in [9] and in experiment [10] was “inactive” throughout.
Regarding `C=C1CC[C@H](O)CC1=C/C=C1\CCC[C@]2(C)[C@@H]([C@H](C)/C=C/[C@H](C)C(C)C)CC[C@@H]12`, the Potency in experiment [1] is 54.5 µM (active) and 6.16 µM (active); in [9], 3.86 µM (active). For the same molecule, the Potency entry in experiment [2] and in [7] was “inactive” in each case. For the same molecule, the call in experiment [3] and in [6] was inactive.
As for `NCc1cccc(CN)c1`, the call in experiment [8], in [3], in [4] and in experiment [6] was inactive. The Potency result in experiment [2], in experiment [5], in experiment [7], in [9] and in [10] was “inactive” each time.
With `CC(C)NCC(O)COc1cccc2ccccc12` (stereo not given), the Potency entry in [1], in experiment [5], in [7], in experiment [9] and in experiment [10] was “inactive” throughout. Also, the Potency in experiment [2] is 49.5 µM (active) and 21.9 µM (active). The molecule was classed as inactive in experiment [4] and in experiment [6].
For `CC1(C)CC(N=C=O)CC(C)(CN=C=O)C1` (stereo not given), the Potency entry in experiment [1], in experiment [2], in experiment [5], in experiment [7], in experiment [9] and in [10] was “inactive” in each case. The outcome in experiment [4] and in [6] was inactive.
Consider `Cc1ccc(C(=O)O)o1`, for which the Potency entry in experiment [1], in [2], in experiment [7], in experiment [9] and in [10] was “inactive” each time. Besides, the call in experiment [3] was inactive.
In the case of `Cc1cc(O)cc(C)c1Cl`, the molecule was classed as inactive in [8] and in [3]. The Potency result in [2], in experiment [5] and in [7] was “inactive” in each case.
As to `Oc1ccc2ccccc2c1`, the Potency result in [1], in experiment [5], in experiment [7], in experiment [9] and in experiment [10] was “inactive” in each case. For the same molecule, in experiment [2], the Potency result was “inactive and 3.89 µM (active)”.
In the case of `C=C(C)C(=O)OCCCCCCCCCCCC`, the Potency result in [1], in experiment [2], in [5], in experiment [7], in experiment [9] and in experiment [10] was “inactive” throughout. Moreover, the outcome in experiment [3] was inactive.
